Results on 9 compounds are retold here after PubChem BioAssay (NCI).

Holding throughout (assay): NCI-60 one-dose screen, 48 h (100 = growth as untreated, 0 = no growth, -100 = all killed)
Common to all, as to details: 10 µM unless noted

Test [1] concerns SK-MEL-2 melanoma.
Test [2] relates to EKVX NSCLC.
The subject of test [3] is SN12C renal.
For test [4], the system named is UO-31 renal.
In test [5] the test system is TK-10 renal.
Test [6] relates to ACHN renal.
For test [7], the system named is A498 renal.
The test system of test [8] is CCRF-CEM leukemia.
Test [9] has as its system MOLT-4 leukemia.
For test [10], the system named is SR leukemia.
For test [11], the system named is RPMI-8226 leukemia.
Test [12] has as its system OVCAR-8 ovarian.
The subject of test [13] is OVCAR-5 ovarian.
The test system of test [14] is OVCAR-4 ovarian.
In test [15] the test system is SK-OV-3 ovarian.
In test [16] the test system is IGROV1 ovarian.
For test [17], the system named is HS 578T breast.
The test system of test [18] is NCI/ADR-RES ovarian.
The subject of test [19] is OVCAR-3 ovarian.

The panel holds about 83,000 compounds, 20% with a hit somewhere; the sample as a whole holds those more often.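 Results are percent growth after 48 hours of single-concentration exposure. 100 means growth as in untreated cells, lower positive values show inhibition; negative values down to -100 show cell death.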 A number with no mark means an inactive call. Active and inactive are the calls of the source. Rule for the calls: active = growth percent below 10; inactive = the rest.

Regarding `CN1CCN(Cn2nc(-c3cc(Cl)cc(Cl)c3Cl)n(/N=C/c3ccc(Cl)cc3)c2=S)CC1`, the growth in test [1] is 97.6%; in test [2], 118%; in test [3], 96.4%; in test [4] it was 88%; in test [5] it was 94.6%; in [6], 100%. In addition, the growth was 97.8% in [7]; 33.4% in test [8]; 59% in test [9]; 38.7% in [10]; 96.3% in test [11]; 93.5% in test [12]. For the same compound, the growth in [13] was 96.3%; in test [14] it was 94.5%; in test [15], 101%; in test [16], 108%; in test [17], 112%; in test [18] it was 96.6%.

Consider `COc1cc2c(/C=C3/C(=O)Nc4ccc(O)cc43)c(Cl)n(Cc3cc(OC)c(OC)c(OC)c3)c2cc1C`, for which the growth in test [1] was 36.7%; in test [2], 13.3%; in test [3] it was 59.6%; in test [4], -0.307% (active); in test [5], 25.8%; in test [6] it was 130%. Further, the growth in [7] is 24.9%; in [8], -9.62% (active); in test [9], -24.1% (active); in test [10], -38.1% (active); in test [11], -22.9% (active); in test [12] it was 22.3%. Further, the growth was 74.1% in [13]; 21.8% in test [14]; 38.5% in [15]; 26.9% in test [16]; 4.73% (active) in test [17]; 9.32% (active) in test [18].

Take `Cc1cc2nc(-c3c(N)ncc(C#N)c3-c3ccc(Cl)cc3)[nH]c2cc1C`: the growth was 59.9% in test [1]; 63.7% in [2]; 76.5% in [3]; 77.8% in test [4]; 41.5% in test [5]; 67.7% in test [6]. The growth in [7] is 44.1%; in test [8], 54.5%; in [9], 73.3%; in test [10], 49.4%; in test [11], 56%; in test [12], 38.4%. The growth in test [13] was 83.2%; in test [14], 56.1%; in [15], 75.9%; in test [16], 46%; in test [19] it was 21.8%; in test [18] it was 53.9%.

As to `Cc1cc2c(cc1C)N(C(=O)CCl)CCN2C(=O)CCl`, the growth is -68.1% (active) in test [1]; -23% (active) in test [2]; -38.4% (active) in test [3]; -81.5% (active) in test [4]; -96.9% (active) in [5]; -81.6% (active) in test [6]. For the same compound, the growth in test [7] was 85%; in test [8], -28.8% (active); in test [9] it was 1.2% (active); in test [10], -13.6% (active); in [11] it was -41.9% (active); in test [12], -4.44% (active). The growth in [13] is -74.4% (active); in test [14], -72% (active); in test [15] it was 53%; in [16], -61.8% (active); in [19], -95.8% (active); in test [18], -49.7% (active).

Take `Nn1c(SCC(=O)Nc2cc(Cl)c(Cl)cc2Cl)nnc1-c1cc(F)c(Cl)cc1Cl`: the growth is 87.3% in test [1]; 66.5% in test [2]; 151% in test [3]; 65.2% in test [4]; 123% in [5]; 210% in [6]. Also, the growth in test [7] is 115%; in test [8], 125%; in test [9], 84.8%; in [10] it was 99.5%; in test [11], 132%; in [12], 97.5%. Besides, the growth in [13] is 108%; in test [14], 120%; in test [15] it was 105%; in [16], 55.2%; in test [17] it was 103%; in test [18], 99.7%.

With `O=C(COc1ccc(Cl)cc1Cl)N1N=C(c2ccc(Cl)cc2Cl)CC1(O)c1cc(F)c(Cl)cc1Cl` (configuration not stated), the growth was 95.3% in test [1]; 87.7% in [2]; 155% in [3]; 76.3% in [4]; 139% in [5]; 234% in test [6]. The growth in test [7] is 142%; in test [8], 125%; in test [9], -47.9% (active); in test [10], 23.2%; in test [11], 144%; in test [12] it was 93.2%. Moreover, the growth is 105% in test [13]; 116% in test [14]; 110% in test [15]; 69.7% in test [16]; 122% in test [17]; 106% in [18].

Turning to `S=c1ssnc1-c1ccccn1`, the growth in [1] is 31.6%; in test [2], 65.2%; in [3], 38%; in [4], -40.8% (active); in test [5] it was 40.1%; in [6] it was 15.4%. For the same compound, the growth in [7] was 13%; in test [8], -6.05% (active); in test [9] it was 0.997% (active); in [10], -25.5% (active); in test [11], 10.2%; in [12], 54.9%. Besides, the growth in test [13] was 70.1%; in [14] it was 56.1%; in [15], 67.8%; in [16], 15.2%; in [17], -7.73% (active); in [18] it was 48.4%.

Turning to `N#Cc1c(N)nc2c(c1N)C(c1ccc(Cl)cc1)C1=C(CCCC1=O)N2c1sc2c(c1C#N)CCCC2` (configuration not stated), the growth in test [1] was 95.8%; in test [2], 93.7%; in [3], 95.4%; in test [4] it was 95.9%; in test [5], 89.2%; in test [6], 96.8%. Further, the growth in test [7] was 100%; in test [8], -34% (active); in test [9], 90%; in test [10], 41.8%; in test [11], 75.5%; in [12], 84.4%. Besides, the growth in test [13] was 74.8%; in [14] it was 89.9%; in test [15], 89.1%; in test [16], 89.6%; in test [17], 86.7%; in test [18], 81.1%.

For the compound `COC(=O)c1oc2c(C(C)=O)c(OCCCN(C)C)ccc2c1C`, the growth in test [1] is 106%; in test [2], 187%; in [3], 109%; in [4], 75.3%; in [5], 90.8%; in [6], 107%. The growth in test [7] was 125%; in test [8], -13.6% (active); in test [9], 85.8%; in test [10], 95%; in test [11], 97.2%; in [12] it was 111%. Also, the growth in test [13] was 101%; in test [14], 96.4%; in [15], 121%; in [16], 30.1%; in test [17] it was 97.3%; in test [18], 87.4%.
